Measurements published in publication PMC7862700, “An all-to-all approach to the identification of sequence-specific readers for epigenetic DNA modifications on cytosine”.

Assays:
Assay in all cases: DAPPL (digital affinity profiling via proximity ligation, sequencing); 10 mM Tris-HCl pH 7.5, 50 mM NaCl, 1 mM DTT, 4% glycerol, room temperature, 30 min; GST-TFs on glutathione beads, 16-mer random dsDNA library, 0.1% formaldehyde crosslink after washing; high values mean tight binding
Conditions in all cases: protein: recombinant; tags: N-terminal GST; dsDNA, one strand shown
ELK1 = target: T1, ELK1 (Homo sapiens, UniProt P19419 1-428)
T1 sequence: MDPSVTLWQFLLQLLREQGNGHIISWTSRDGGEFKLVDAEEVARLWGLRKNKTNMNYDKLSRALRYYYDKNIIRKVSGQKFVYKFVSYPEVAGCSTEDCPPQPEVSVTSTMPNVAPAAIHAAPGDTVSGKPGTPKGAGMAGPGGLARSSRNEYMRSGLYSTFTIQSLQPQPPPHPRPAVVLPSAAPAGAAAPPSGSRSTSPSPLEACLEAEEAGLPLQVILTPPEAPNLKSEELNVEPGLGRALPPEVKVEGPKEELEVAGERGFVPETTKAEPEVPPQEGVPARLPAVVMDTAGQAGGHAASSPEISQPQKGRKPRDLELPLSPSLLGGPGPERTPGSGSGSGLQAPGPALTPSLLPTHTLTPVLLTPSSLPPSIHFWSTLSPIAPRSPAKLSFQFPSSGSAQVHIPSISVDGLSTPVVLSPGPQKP
Procedure, shortened: (§1)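 A tag-only sample was pooled with DNA-barcoded human transcription factors that had been expressed in yeast as GST fusions and captured on glutathione beads. The pools were incubated for 30 min at room temperature with 200 nmole of a random double-stranded 16-mer DNA library in Tris/NaCl/DTT/glycerol buffer, then washed, crosslinked with 0.1% formaldehyde, proximity-ligated (BsaI/T4 ligase, 1 h, 37 °C), PCR-amplified and sequenced on an Illumina NextSeq500. Binding signal is each hexamer's read frequency for a factor divided by its frequency for the tag-only sample.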

GABPA = target: T2, GABPA (Homo sapiens, UniProt Q06546 1-454)
T2 sequence: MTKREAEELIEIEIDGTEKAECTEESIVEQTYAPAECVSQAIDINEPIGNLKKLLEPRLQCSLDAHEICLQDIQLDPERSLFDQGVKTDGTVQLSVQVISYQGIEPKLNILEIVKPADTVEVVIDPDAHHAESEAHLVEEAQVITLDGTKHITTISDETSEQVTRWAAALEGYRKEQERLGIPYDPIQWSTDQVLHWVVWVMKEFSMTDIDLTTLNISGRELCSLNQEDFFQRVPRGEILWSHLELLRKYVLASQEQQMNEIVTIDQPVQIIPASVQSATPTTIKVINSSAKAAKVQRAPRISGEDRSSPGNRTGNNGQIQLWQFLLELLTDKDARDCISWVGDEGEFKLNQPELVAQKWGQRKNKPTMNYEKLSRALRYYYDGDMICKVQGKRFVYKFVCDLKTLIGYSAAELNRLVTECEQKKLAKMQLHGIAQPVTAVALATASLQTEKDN
Procedure, shortened: as §1

ERG = target: T3, ERG (Homo sapiens, UniProt P11308 1-479)
T3 sequence: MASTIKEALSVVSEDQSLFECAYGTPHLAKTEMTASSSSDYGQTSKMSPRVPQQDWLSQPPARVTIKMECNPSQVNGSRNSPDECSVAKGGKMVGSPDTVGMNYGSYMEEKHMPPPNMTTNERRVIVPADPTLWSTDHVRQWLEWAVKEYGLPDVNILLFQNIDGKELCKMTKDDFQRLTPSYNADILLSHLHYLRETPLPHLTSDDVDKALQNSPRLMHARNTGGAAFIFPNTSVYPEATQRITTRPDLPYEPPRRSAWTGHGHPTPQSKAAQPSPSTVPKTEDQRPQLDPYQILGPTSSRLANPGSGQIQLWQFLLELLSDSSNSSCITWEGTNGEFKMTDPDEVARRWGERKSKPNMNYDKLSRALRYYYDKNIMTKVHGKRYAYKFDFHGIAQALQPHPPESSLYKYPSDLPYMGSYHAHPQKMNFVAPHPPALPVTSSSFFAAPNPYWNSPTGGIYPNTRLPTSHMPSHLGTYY
Procedure, shortened: as §1

ELF1 = ELF1 (Homo sapiens, UniProt P32519 1-619)
Procedure, shortened: as §1

EHF = target: T4, EHF (Homo sapiens, UniProt Q9NZC4 1-300)
T4 sequence: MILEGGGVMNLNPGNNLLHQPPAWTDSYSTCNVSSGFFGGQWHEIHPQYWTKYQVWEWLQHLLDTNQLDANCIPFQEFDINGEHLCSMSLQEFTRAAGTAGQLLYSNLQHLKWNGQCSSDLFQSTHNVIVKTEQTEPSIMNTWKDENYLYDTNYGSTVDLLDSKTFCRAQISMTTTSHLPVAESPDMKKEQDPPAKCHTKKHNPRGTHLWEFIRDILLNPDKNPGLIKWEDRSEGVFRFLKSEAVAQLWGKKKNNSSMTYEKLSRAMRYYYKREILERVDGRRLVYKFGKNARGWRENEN
Procedure, shortened: as §1

SPIB = SPIB (Homo sapiens, UniProt Q01892 1-262)
Procedure, shortened: as §1

FEV = target: T5, FEV (Homo sapiens, UniProt Q99581 1-238)
T5 sequence: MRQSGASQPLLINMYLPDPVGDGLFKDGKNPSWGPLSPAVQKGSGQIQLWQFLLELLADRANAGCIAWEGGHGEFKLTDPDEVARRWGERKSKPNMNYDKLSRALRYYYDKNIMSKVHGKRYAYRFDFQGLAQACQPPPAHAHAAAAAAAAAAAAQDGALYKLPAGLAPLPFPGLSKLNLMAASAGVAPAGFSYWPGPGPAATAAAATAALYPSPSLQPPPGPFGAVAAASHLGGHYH
Procedure, shortened: as §1

ETV5 = ETV5 (Homo sapiens, UniProt P41161 1-510)
Procedure, shortened: as §1

ELF4 = ELF4 (Homo sapiens, UniProt Q99607 1-663)
Procedure, shortened: as §1

ETV2 = target: T6, ETV2 (Homo sapiens, UniProt O00321 1-342)
T6 sequence: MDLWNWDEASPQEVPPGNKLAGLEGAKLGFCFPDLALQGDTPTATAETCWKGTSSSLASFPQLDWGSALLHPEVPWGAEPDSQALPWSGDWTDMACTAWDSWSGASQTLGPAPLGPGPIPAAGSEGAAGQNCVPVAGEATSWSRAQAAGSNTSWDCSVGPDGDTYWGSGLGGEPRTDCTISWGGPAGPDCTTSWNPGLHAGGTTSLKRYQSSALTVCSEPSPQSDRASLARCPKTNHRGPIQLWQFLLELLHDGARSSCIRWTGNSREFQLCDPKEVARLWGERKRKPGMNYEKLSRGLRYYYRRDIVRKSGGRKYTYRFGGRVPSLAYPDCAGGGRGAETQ
Procedure, shortened: as §1

ELF3 = target: T7, ELF3 (Homo sapiens, UniProt P78545 1-371)
T7 sequence: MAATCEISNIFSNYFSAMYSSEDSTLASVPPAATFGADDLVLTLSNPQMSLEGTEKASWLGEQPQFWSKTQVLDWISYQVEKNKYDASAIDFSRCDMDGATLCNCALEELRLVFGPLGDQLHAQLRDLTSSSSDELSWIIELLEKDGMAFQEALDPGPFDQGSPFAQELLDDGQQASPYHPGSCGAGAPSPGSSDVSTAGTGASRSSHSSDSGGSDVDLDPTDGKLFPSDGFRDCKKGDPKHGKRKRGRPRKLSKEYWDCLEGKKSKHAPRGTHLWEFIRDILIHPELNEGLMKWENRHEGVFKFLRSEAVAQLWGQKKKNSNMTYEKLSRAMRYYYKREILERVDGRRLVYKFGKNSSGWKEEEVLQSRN
Procedure, shortened: as §1

ETV1 = ETV1 (Homo sapiens, UniProt P50549 1-477)
Procedure, shortened: as §1

ERF = target: T8, ERF (Homo sapiens, UniProt P50548 1-548)
T8 sequence: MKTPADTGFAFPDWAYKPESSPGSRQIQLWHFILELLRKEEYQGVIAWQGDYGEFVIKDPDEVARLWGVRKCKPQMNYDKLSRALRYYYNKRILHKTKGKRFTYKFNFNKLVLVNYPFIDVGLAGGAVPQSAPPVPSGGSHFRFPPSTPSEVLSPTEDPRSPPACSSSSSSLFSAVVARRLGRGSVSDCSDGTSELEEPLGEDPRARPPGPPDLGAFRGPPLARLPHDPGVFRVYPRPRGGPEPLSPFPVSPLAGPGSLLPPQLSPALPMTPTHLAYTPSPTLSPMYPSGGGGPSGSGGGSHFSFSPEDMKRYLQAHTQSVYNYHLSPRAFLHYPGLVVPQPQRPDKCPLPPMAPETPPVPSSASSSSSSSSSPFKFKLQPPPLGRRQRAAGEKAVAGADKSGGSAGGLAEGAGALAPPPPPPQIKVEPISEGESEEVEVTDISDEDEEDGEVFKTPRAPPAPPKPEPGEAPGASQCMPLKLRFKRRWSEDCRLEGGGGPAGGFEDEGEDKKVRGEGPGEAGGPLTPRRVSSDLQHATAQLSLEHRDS
Procedure, shortened: as §1

ETV3L = target: T9, ETV3L (Homo sapiens, UniProt Q6ZN32 1-361)
T9 sequence: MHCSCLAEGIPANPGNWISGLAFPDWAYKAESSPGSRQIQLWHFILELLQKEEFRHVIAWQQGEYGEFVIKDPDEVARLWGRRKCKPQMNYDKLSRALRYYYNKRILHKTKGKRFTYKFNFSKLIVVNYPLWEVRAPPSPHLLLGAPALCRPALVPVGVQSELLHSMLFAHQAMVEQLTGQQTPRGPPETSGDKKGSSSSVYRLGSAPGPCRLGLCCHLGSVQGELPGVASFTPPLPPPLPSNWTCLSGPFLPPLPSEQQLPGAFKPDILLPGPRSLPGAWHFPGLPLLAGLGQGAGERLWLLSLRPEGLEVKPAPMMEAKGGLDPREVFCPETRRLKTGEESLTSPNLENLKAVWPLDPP
Procedure, shortened: as §1

ETS2 = target: T10, ETS2 (Homo sapiens, UniProt P15036 1-469)
T10 sequence: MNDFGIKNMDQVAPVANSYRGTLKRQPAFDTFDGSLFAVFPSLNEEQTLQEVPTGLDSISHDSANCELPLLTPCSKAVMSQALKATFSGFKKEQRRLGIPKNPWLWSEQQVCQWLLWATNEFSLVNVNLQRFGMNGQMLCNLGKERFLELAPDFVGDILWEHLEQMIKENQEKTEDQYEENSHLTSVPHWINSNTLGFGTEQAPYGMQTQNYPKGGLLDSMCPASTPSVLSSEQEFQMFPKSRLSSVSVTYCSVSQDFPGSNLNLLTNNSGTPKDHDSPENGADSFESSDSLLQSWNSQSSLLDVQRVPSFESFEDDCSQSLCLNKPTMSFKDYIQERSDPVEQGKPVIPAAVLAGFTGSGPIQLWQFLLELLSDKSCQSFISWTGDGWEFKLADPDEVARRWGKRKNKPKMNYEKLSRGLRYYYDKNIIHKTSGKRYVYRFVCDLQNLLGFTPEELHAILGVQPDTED
Procedure, shortened: as §1

SPDEF = target: T11, SPDEF (Homo sapiens, UniProt O95238 1-335)
T11 sequence: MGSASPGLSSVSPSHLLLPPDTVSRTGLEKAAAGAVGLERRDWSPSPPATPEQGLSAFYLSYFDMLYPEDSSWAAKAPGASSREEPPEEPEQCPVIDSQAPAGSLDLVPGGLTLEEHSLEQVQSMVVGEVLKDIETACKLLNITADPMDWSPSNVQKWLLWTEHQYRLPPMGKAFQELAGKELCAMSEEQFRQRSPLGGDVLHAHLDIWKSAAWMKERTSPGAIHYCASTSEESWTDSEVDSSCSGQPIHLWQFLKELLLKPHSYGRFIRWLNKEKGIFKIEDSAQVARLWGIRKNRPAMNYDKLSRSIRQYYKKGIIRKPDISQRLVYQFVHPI
Procedure, shortened: as §1

ETV7 = target: T12, ETV7 (Homo sapiens, UniProt Q9Y603 1-341)
T12 sequence: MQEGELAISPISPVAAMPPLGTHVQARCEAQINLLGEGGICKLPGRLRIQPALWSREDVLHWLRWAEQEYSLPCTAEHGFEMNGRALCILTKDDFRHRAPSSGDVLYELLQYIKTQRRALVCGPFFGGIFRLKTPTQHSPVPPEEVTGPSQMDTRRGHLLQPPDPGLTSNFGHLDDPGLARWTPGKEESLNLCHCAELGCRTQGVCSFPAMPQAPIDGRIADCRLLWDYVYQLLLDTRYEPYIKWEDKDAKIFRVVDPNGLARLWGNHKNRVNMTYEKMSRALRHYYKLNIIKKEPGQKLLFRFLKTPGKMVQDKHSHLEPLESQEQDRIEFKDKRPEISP
Procedure, shortened: as §1

ETV3 = target: T13, ETV3 (Homo sapiens, UniProt P41162-2 1-143)
T13 sequence: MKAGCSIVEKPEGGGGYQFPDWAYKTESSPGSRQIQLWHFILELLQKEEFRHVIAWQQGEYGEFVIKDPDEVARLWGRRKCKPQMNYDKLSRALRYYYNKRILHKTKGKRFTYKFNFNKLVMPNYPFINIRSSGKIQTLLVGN
Procedure, shortened: as §1

ETV6 = ETV6 (Homo sapiens, UniProt P41212 1-452)
Procedure, shortened: as §1

Sequence of ETV6 (P41212 whole entry): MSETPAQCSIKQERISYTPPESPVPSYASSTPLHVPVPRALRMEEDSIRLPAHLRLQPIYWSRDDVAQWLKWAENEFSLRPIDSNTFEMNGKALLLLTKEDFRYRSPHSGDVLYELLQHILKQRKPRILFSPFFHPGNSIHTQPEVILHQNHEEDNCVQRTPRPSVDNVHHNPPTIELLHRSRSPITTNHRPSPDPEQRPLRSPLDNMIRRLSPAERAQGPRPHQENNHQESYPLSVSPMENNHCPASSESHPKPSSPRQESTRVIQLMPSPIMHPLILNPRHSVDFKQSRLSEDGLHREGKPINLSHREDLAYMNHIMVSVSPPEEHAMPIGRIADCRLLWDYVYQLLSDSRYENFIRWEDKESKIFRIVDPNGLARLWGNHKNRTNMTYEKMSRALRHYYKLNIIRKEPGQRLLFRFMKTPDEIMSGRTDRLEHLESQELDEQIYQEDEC
Sequence of SPIB (Q01892 whole entry): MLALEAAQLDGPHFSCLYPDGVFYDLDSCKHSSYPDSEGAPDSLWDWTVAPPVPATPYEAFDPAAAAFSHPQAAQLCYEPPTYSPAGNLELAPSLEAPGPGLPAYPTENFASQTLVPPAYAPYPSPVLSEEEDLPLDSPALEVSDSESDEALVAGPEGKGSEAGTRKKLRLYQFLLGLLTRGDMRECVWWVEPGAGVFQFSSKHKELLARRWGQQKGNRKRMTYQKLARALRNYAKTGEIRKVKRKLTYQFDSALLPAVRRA
Sequence of ELF4 (Q99607 whole entry): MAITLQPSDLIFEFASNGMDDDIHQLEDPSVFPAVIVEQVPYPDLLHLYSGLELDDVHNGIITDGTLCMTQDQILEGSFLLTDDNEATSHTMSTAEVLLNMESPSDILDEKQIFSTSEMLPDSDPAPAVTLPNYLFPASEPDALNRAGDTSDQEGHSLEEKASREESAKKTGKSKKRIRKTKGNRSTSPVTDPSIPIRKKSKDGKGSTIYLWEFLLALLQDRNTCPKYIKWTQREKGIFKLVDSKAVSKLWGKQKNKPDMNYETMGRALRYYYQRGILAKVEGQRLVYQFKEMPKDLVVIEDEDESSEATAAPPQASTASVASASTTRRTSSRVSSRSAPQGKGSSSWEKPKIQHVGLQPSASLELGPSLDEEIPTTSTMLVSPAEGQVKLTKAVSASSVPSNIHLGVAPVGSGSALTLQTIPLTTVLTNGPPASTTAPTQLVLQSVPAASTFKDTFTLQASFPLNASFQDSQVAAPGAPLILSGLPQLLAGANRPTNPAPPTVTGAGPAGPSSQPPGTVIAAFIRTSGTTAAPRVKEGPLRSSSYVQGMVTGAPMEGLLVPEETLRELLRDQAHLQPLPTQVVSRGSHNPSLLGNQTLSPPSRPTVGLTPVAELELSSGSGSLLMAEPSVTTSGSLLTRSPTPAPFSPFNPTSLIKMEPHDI
Sequence of ETV5 (P41161 whole entry): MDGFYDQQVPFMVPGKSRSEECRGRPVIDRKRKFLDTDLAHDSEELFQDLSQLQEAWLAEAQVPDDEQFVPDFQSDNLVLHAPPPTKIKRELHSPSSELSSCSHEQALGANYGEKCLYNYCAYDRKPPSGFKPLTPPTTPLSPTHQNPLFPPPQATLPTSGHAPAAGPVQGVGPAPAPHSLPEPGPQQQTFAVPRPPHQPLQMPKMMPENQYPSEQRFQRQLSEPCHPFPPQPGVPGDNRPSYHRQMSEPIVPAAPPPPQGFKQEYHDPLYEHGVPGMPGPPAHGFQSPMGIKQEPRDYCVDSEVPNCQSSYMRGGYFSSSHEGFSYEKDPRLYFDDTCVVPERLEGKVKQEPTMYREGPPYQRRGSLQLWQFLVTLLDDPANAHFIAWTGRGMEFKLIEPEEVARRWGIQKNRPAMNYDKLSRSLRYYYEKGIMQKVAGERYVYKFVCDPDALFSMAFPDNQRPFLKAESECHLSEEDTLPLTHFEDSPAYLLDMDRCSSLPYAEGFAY
Sequence of ELF1 (P32519 whole entry): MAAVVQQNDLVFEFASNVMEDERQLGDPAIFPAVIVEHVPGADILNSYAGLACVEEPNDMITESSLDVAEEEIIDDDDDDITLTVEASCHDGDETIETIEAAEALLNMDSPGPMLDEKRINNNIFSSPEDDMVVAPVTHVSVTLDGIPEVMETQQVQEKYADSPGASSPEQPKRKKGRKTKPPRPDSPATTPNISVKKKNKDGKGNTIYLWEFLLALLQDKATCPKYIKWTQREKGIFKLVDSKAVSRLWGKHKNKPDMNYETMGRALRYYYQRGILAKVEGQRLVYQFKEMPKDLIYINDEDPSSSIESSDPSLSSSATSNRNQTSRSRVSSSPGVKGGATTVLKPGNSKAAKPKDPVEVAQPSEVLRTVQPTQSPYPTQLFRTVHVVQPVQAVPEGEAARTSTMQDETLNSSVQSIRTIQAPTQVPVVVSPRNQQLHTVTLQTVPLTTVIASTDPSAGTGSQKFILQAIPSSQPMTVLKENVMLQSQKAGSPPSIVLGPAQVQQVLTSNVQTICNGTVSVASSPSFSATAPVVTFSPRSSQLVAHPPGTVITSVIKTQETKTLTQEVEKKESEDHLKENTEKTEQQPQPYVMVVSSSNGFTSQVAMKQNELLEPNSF
Sequence of ETV1 (P50549 whole entry): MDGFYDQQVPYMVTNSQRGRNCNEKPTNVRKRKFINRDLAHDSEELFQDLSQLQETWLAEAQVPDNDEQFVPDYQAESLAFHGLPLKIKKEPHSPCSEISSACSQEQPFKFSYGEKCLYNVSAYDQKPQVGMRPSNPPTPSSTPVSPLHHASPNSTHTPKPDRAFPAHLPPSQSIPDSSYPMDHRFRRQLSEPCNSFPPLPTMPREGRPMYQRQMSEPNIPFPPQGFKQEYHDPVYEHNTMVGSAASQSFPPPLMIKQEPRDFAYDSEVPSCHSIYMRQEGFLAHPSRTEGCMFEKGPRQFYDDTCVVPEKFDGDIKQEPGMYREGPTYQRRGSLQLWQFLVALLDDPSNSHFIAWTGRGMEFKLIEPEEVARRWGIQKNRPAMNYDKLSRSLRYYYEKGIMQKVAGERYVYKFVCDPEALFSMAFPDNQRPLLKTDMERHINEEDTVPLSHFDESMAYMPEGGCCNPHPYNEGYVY

Q: Which results are given for AACCGC?
A: binding signal (ELK1): 1.07 fold enrichment (6-mer frequency, TF over GST control); binding signal (GABPA): 1.1 fold enrichment (6-mer frequency, TF over GST control); binding signal (ERG): 1.09 fold enrichment (6-mer frequency, TF over GST control); binding signal (ELF1): 1.11 fold enrichment (6-mer frequency, TF over GST control); binding signal (EHF): 1.18 fold enrichment (6-mer frequency, TF over GST control); binding signal (SPIB): 1.12 fold enrichment (6-mer frequency, TF over GST control); binding signal (FEV): 1.09 fold enrichment (6-mer frequency, TF over GST control); binding signal (ETV5): 1.09 fold enrichment (6-mer frequency, TF over GST control); binding signal (ELF4): 1.12 fold enrichment (6-mer frequency, TF over GST control); binding signal (ETV2): 1.12 fold enrichment (6-mer frequency, TF over GST control); binding signal (ELF3): 1.1 fold enrichment (6-mer frequency, TF over GST control); binding signal (ETV1): 1.02 fold enrichment (6-mer frequency, TF over GST control); binding signal (ERF): 1.08 fold enrichment (6-mer frequency, TF over GST control); binding signal (ETV3L): 1.08 fold enrichment (6-mer frequency, TF over GST control); binding signal (ETS2): 1.1 fold enrichment (6-mer frequency, TF over GST control); binding signal (SPDEF): 1.11 fold enrichment (6-mer frequency, TF over GST control); binding signal (ETV7): 1.07 fold enrichment (6-mer frequency, TF over GST control); binding signal (ETV3): 1.08 fold enrichment (6-mer frequency, TF over GST control); binding signal (ETV6): 1.19 fold enrichment (6-mer frequency, TF over GST control)
